Bioassay records from PubChem.
Compounds with a hit are over-represented: about 28% of the library has one in this group of screens.
CYP2C9 inhib – blocks human cytochrome P450 2C9; P11712; CYP2C9 Supersomes, luciferin-H conversion, luminescence; inhibition, % at 5 µM; 96,000 tested, 20% active;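 active means blocking of liver enzyme CYP2C9 beyond about 50% at 5 µM, limit read from the data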
Target sequence (P11712 whole entry, looked up): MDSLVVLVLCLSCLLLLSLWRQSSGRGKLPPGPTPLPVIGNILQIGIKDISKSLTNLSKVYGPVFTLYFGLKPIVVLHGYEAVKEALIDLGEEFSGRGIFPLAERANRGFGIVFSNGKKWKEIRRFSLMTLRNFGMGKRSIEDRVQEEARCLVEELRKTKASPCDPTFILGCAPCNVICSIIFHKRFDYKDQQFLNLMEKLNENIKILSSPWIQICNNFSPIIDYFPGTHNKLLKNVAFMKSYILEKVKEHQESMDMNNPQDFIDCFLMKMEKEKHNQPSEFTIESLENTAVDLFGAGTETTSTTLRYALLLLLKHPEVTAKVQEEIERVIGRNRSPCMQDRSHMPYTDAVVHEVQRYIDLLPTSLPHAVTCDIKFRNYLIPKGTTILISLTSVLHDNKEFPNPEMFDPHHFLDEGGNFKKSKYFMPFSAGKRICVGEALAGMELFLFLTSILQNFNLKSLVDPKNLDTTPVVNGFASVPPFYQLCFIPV
Mac1 fbg inh – CD11b/CD18-fibrinogen binding inhibition | K562 CD11b/CD18 adhesion to fibrinogen, ATPlite luminescence; Mn2+ added to activate the integrin | inhibition, % at 10 µM | 93,000 tested, 0.54% active | AID 1497;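 active means primary inhibition of 50% or more at 10 µM, then 40% or more on retest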
CYP2C19 act – activators of human cytochrome P450 2C19 | P33261 | recombinant CYP2C19, luciferin-H EGE luminescence; active compounds read high; 0 = fully inhibited enzyme, 1 = untreated enzyme | activation factor at 5 µM | 96,000 tested, under 10 active | AID 1025;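 active means activation factor of at least 2 at 5 µM in the primary screen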
CYP2C19 inh – inhibitors of human CYP2C19 | P33261 | inhibition, % at 5 µM | CYP2C19 Supersomes, luciferin-H EGE luminescence, 30 min | AID 778 | 96,000 tested, 21% active;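 active means CYP2C19 inhibition above a set limit at 5 µM in the primary screen, cut at about 50% in these data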
Mac1 fbg enh – CD11b/CD18-fibrinogen binding enhancement. 93,000 tested, 0.07% active. AID 1499. K562 CD11b/CD18 adhesion to fibrinogen, ATPlite luminescence. activation, % at 10 µM. P05107+P11215;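 active means 10 µM primary screen giving 50% or more activity, confirmed by 40% or more on retest at that dose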
CYP2C9 activ – activators of human CYP2C9. recombinant CYP2C9, luciferin-H conversion, luminescence; active compounds read high; factor 1 = untreated enzyme, 0 = blocked. activation factor at 5 µM. 96,000 tested, 1.4% active. AID 1024;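 active means activation factor of 2 or more for CYP2C9 at a 5 µM dose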
Of the large screens only hits and unclear results are named; the others gave an inactive call.

COC(=O)c1cc(Br)c(=O)n(Cc2cccnc2)c1	none
COc1ccc(C2C(C(=O)N3CCCC3)c3cc(OC)c(OC)cc3C(=O)N2C)cc1OC (stereo not drawn)	none
COc1ccc(-n2c(C)cc(SC)c(C(C)=O)c2=S)cc1	none
COc1cc2c(cc1O)CCN(C(=O)c1ccco1)C2C (stereo not drawn)	CYP2C19 inh 65
Cc1ccc2occ(C3N[C@H](C(=O)O)CS3)c(=O)c2c1 (stereo partly drawn)	none (no result: Mac1 fbg inh, Mac1 fbg enh)
CCOC(=O)Cn1c(=O)c2c(nc(N3CCCCC3)n2Cc2ccccc2)n(C)c1=O	none
O=C(c1cc2ccccc2oc1=O)N(Cc1ccc2c(c1)OCO2)Cc1ccco1	CYP2C9 inhib 92, CYP2C19 inh 96
N#C/C(=C/c1ccccc1[N+](=O)[O-])c1nnc2n1CCCCC2	none (no result: CYP2C9 inhib, CYP2C19 act, CYP2C19 inh, CYP2C9 activ)
Cc1ccccc1CS(=O)(=O)c1nnc([C@H](Cc2ccccc2)NC(=O)OC(C)(C)C)o1	CYP2C9 inhib 66
Nc1nc(-c2cccnc2)nn1C(=O)c1ccco1	none
CC(=O)c1cc2c(cc1NC(=O)CSc1nc3ccccc3[nH]1)OCO2	none (no result: CYP2C9 inhib, CYP2C19 act, CYP2C19 inh, CYP2C9 activ)
O=C(NNC(=O)c1ccccc1-n1cccc1)c1ccc(Cl)c(Cl)c1	CYP2C19 inh 50.4 (no result: Mac1 fbg inh, Mac1 fbg enh)
CCCCS(=O)(=O)/C=C\C1C2C=CC(C2)C1S(=O)(=O)CCCC (stereo not drawn)	CYP2C9 inhib 52, CYP2C19 inh 76
CC(C)OC(=O)CSc1nc2ncc(Cl)cc2[nH]1	none
CC(=O)N1C(=O)C2(C(C#N)=C(N)Oc3cc(C)oc(=O)c32)c2ccccc21 (stereo not drawn)	CYP2C9 inhib 88.5 (no result: Mac1 fbg inh, Mac1 fbg enh)
COC1CCCCC1Nc1cc(C)ccc1C (stereo not drawn)	none
NC(=O)c1ccccc1NS(=O)(=O)c1cccs1	none
COc1ccccc1N1CCN(C(=O)c2oc3ccccc3c2C)CC1	none
O=C(Nc1ccc2oc(-c3cccnc3)nc2c1)c1cccnc1	none
CC(NC(=O)Nc1ccc(F)cc1F)c1ccncc1 (stereo not drawn)	CYP2C19 inh 79.6
O=c1c2cc(-c3ccccc3)sc2ncn1/N=C/c1ccco1	none
Cc1ccc([N+](=O)[O-])cc1NC(=S)NC(=O)C(C)(C)C	CYP2C9 inhib 82, CYP2C19 inh 59 (no result: Mac1 fbg inh, Mac1 fbg enh)
COc1ccc(NC(=O)c2cc(Cl)ccc2NC(=O)c2ccco2)c(OC)c1	CYP2C9 inhib 94.1, CYP2C19 inh 72.8
CCOC(=O)c1c(-c2ccccc2)csc1NC(=O)C1CCCO1 (stereo not drawn)	none
CC(C)CC(=O)Nc1nnc(SCC(=O)NCc2ccco2)s1	none (no result: CYP2C9 inhib, CYP2C19 act, CYP2C19 inh, CYP2C9 activ)
COc1cc(NC(=O)c2ccc3c(c2)OCO3)ccc1NC(=O)C(C)C	none
COc1ccc(S(=O)(=O)N2CCC(C(=O)N3CCc4ccccc4C3)CC2)cc1	CYP2C9 activ 2.8
COc1ccc(C(=O)n2nc(C)cc2C)cc1Br	CYP2C19 inh 70.3
CCn1nnc(NC(=O)c2ccccc2Br)n1	none
O=Cc1ccc2noc(-c3ccc(F)cc3)c2c1	none
Cn1c(N)c(C(=O)COC(=O)c2cccs2)c(=O)n(C)c1=O	none
CCCn1c(C)cc(=O)c2cc(NC(=O)c3cnccn3)ccc21	none
COC(=O)c1cc2ccsc2n1CC(=O)N1CCCc2ccccc21	CYP2C9 inhib 93, CYP2C19 inh 95
O=C(COC(=O)C1c2ccccc2Oc2ccccc21)NC1CCS(=O)(=O)C1 (stereo not drawn)	none (no result: Mac1 fbg inh, Mac1 fbg enh)
CC(/C=C/C=C/c1ccccc1)=N/NC(=O)CNc1ccc(C)cc1	none
CSc1ccc(-c2nc(CSCC(=O)NCCCN3CCOCC3)c(C)o2)cc1	CYP2C19 inh 55.6
C=CCN1/C(=C(\C#N)C2=NS(=O)(=O)c3ccccc32)N(C)c2ccccc21	CYP2C19 inh 54.7
O=C(NCCCn1ccnc1)c1cnn2c1NC(c1ccccc1)CC2C(F)(F)F (stereo not drawn)	CYP2C9 inhib 97, CYP2C19 inh 85
CCOc1ccc(CCNC(=O)Cn2c(=O)oc3ccccc32)cc1OCC	CYP2C9 inhib 61.8, CYP2C19 inh 84.1
CN(C)c1ccc(C(CC(=O)c2ccccc2)C2CCCCC2=O)cc1 (stereo not drawn)	none (no result: CYP2C9 inhib, CYP2C19 act, CYP2C19 inh, CYP2C9 activ)
C=CCN1C(=Nc2cccnc2)SCC1(O)c1ccc(C)cc1 (stereo not drawn)	CYP2C9 inhib 78, CYP2C19 inh 95
O=C(NCCc1ccccc1)c1cc(S(=O)(=O)N2CCOCC2)ccc1F	CYP2C9 inhib 54.4
COc1cc(C)ccc1NC(=O)c1ccc(S(=O)(=O)N2CCOCC2)cc1	CYP2C9 activ 2.9 (no result: Mac1 fbg inh, Mac1 fbg enh)
COc1ccc(/C=N/NC(=O)CSc2n[nH]c(=O)[nH]c2=O)cc1	none (no result: CYP2C9 inhib, CYP2C19 act, CYP2C19 inh, CYP2C9 activ)
COC(=O)c1nn(-c2ccccc2)c(Cl)c1/C=N/OCc1ccc(Cl)cc1Cl	CYP2C9 inhib 66.8 (no result: Mac1 fbg inh, Mac1 fbg enh)
COc1ccccc1NC(=O)Cn1ncc2c1-c1ccccc1OC2	none
CCCCOc1ccccc1Cn1c(=O)oc2ccc(C)cc21	CYP2C9 inhib 87.7, CYP2C19 inh 86.8
Cc1noc(C)c1S(=O)(=O)N1CCC(C(=O)N2CCC(N3CCCCC3)CC2)CC1	none
CC(=O)Nc1c(C(=O)NCc2ccccc2)nnn1Cc1ccccc1	none
Cc1cc(C)cc(NC(=O)N2CCCC2C(=O)Nc2ccc(-n3cnnn3)c(C)c2)c1 (stereo not drawn)	CYP2C19 inh 96.5 (no result: Mac1 fbg inh, Mac1 fbg enh)
O=C(O)CSc1nnc(-c2ccncc2)n1CCc1ccccc1	none
Cc1nc2ccc(NC(=O)c3c(-c4ccccc4)noc3C)cc2s1	none
O=C(NCCc1cccs1)C1CC(c2c(Cl)cccc2Cl)=NO1 (stereo not drawn)	CYP2C19 inh 60.5, CYP2C9 activ 2.2 (no result: Mac1 fbg inh, Mac1 fbg enh)
COc1ccc(S(=O)(=O)Nc2ccc(N3CCOCC3)cc2)cc1Br	CYP2C9 inhib 95.6, CYP2C19 inh 100.3
O=C(c1n[nH]c2ccccc12)N1CCN(S(=O)(=O)c2ccc3ccccc3c2)CC1	CYP2C9 inhib 55.6
CC(C)NC(=O)c1ccccc1NC(=O)C1CCCO1 (stereo not drawn)	none
Cc1nn(C)c(Cl)c1NC(=O)OCc1ccc(Cl)cc1Cl	CYP2C19 inh 68 (no result: Mac1 fbg inh, Mac1 fbg enh)
Cc1ccc(C)c(C(C)NC(=O)C2C3CCC(O3)C2C(=O)O)c1 (stereo not drawn)	none
CC(=O)Nc1cccc(NC(=O)CCc2ccccc2)c1	none
CCCCNS(=O)(=O)c1ccc2c(c1)oc(=O)n2CC(=O)OCC	CYP2C9 inhib 72
CCOC(=O)C1=C(C)N(C2CCCCC2)C(=O)C1	CYP2C19 inh 94
Cc1ccc(S(=O)(=O)NCC(=O)OCC(=O)NC(=O)c2cccn2C)cc1	none
Cc1noc(C)c1C(=O)N1CCC(Cc2ccccc2)CC1	CYP2C9 inhib 73.4, CYP2C19 inh 98.8
COc1ccc2cc(CCNC(=O)c3c(-c4ccccc4Cl)noc3C)c(=O)[nH]c2c1	CYP2C9 inhib 67
CC1(c2ccccc2)NC(=O)N(CC(=O)Nc2ccc3c(c2)OCO3)C1=O (stereo not drawn)	CYP2C9 inhib 87
CCOC(=O)c1c(C)oc2c1c(C(c1cccnc1)N1CCCCC1)c(O)c1ccccc12 (stereo not drawn)	none
